Tests used:
[1] = target: Mast/stem cell growth factor receptor Kit (Homo sapiens) (UniProt P10721); conditions: at 1 µM
[2] = test system: Mast/stem cell growth factor receptor Kit (Homo sapiens), P10721 [D816V]; conditions: at 0.1 µM
[3] = test system: Mast/stem cell growth factor receptor Kit (Homo sapiens), P10721 [D816V]; conditions: at 1 µM
[4] = test system: Mast/stem cell growth factor receptor Kit (Homo sapiens), P10721 [T670I]; conditions: at 0.1 µM
[5] = test system: Mast/stem cell growth factor receptor Kit (Homo sapiens), P10721 [T670I]; conditions: at 1 µM
[6] = test system: Mast/stem cell growth factor receptor Kit (Homo sapiens), P10721 [V560G]; conditions: at 0.1 µM
[7] = test system: Mast/stem cell growth factor receptor Kit (Homo sapiens), P10721 [V560G]; conditions: at 1 µM
[8] = target: Tyrosine-protein kinase Lck (Homo sapiens) (UniProt P06239); conditions: at 0.1 µM
[9] = target: Tyrosine-protein kinase Lck (Homo sapiens) (UniProt P06239); conditions: at 1 µM
[10] = target: Leukocyte tyrosine kinase receptor (Homo sapiens) (UniProt P29376); conditions: at 0.1 µM
Chain of Leukocyte tyrosine kinase receptor (Homo sapiens) (P29376 whole entry): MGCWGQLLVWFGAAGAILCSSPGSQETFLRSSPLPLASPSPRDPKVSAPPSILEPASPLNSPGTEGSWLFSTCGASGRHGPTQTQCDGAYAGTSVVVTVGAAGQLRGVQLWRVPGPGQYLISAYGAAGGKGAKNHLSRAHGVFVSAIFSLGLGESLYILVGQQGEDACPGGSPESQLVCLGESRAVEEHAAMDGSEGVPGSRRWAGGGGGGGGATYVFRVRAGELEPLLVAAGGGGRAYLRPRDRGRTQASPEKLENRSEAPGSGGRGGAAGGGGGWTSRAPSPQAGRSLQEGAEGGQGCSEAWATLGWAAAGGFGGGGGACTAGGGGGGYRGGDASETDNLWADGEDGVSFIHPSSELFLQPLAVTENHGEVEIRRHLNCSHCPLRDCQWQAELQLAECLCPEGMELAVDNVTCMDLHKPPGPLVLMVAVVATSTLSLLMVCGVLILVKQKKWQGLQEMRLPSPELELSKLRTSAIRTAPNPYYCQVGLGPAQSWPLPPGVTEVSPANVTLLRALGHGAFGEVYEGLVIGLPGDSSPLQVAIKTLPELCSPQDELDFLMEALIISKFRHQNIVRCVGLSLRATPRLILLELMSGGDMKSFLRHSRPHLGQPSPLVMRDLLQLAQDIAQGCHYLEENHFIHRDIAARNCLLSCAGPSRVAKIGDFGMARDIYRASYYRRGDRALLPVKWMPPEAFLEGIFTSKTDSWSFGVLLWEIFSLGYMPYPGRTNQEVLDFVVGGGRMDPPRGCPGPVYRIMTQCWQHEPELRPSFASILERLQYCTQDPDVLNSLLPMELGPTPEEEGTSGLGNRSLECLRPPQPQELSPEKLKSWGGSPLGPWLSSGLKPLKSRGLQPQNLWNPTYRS

Chain of Mast/stem cell growth factor receptor Kit (Homo sapiens), P10721 [V560G] (P10721 whole entry V560G): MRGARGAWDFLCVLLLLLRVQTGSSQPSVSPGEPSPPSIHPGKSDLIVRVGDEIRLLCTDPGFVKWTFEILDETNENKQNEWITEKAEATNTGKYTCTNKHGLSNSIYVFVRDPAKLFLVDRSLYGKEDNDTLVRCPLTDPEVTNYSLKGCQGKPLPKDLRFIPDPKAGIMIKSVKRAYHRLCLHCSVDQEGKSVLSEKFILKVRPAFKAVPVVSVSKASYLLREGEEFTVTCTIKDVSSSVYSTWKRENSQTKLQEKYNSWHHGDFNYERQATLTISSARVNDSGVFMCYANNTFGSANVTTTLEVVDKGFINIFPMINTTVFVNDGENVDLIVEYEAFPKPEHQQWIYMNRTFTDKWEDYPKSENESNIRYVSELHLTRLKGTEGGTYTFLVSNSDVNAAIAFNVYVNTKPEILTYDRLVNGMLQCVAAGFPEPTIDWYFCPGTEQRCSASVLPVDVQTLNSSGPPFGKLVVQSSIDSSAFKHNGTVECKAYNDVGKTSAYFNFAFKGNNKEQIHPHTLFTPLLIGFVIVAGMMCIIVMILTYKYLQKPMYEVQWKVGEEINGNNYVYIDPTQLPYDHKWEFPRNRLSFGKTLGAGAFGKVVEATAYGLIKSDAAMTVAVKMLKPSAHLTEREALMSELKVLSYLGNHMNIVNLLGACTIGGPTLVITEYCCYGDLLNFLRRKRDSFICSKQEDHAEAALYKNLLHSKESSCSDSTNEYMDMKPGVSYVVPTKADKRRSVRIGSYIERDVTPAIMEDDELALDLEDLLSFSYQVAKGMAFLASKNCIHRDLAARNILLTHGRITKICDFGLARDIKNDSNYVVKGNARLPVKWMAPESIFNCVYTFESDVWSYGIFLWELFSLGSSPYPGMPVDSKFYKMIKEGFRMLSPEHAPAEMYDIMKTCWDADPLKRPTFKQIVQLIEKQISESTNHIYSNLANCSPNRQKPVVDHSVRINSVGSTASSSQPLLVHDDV
Chain of Mast/stem cell growth factor receptor Kit (Homo sapiens), P10721 [D816V] (P10721 whole entry D816V): as the sequence (P10721 whole entry V560G) above, with G560V, D816V counted along it
Chain of Tyrosine-protein kinase Lck (Homo sapiens) (P06239 2-509 limits assumed): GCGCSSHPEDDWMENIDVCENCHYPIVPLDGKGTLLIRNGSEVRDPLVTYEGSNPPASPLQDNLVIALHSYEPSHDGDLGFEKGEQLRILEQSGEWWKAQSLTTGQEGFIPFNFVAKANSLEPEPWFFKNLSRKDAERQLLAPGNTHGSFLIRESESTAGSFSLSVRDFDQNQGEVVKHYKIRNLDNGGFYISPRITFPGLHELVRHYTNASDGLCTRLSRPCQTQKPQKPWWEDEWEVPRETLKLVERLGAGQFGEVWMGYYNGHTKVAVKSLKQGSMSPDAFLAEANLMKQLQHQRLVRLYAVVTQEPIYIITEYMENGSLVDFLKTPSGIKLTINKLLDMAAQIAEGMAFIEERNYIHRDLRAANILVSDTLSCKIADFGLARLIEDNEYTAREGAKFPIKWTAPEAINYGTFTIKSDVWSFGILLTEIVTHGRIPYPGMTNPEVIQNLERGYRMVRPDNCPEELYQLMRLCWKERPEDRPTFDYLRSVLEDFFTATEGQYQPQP
Chain of Mast/stem cell growth factor receptor Kit (Homo sapiens) (P10721 whole entry): as the sequence (P10721 whole entry V560G) above, with G560V counted along it
Chain of Mast/stem cell growth factor receptor Kit (Homo sapiens), P10721 [T670I] (P10721 whole entry T670I): as the sequence (P10721 whole entry V560G) above, with G560V, T670I counted along it

Row | Structure (SMILES) | inhibition [1] | inhibition [2] | inhibition [3] | inhibition [4] | inhibition [5] | inhibition [6] | inhibition [7] | inhibition [8] | inhibition [9] | inhibition [10]
1 | Cc1cc(Cl)cc2c1NC(=O)C2=NNc1ccc(S(N)(=O)=O)cc1 | 12.9% | 4.18% | -3.52% | 2.4% | 3.29% | 2.2% | 7.35% | 1.9% | 1.89% | 2.82%
2 | COc1cccc(-n2ncc3c(N/N=C/c4ccc(S(C)(=O)=O)cc4)ncnc32)c1 | 61.6% | 1.61% | 9.23% | 7.49% | 44.8% | 1.83% | 7.89% | 37.7% | 73.9% | 1.43%
3 | NC(=O)c1cccc(Nc2nccc(Nc3cccc(F)c3)n2)c1 | 82.6% | -0.14% | 2.14% | 0.52% | 7.62% | 2.06% | 32.6% | 2.44% | 15% | 0.75%
4 | O=C(Nc1ccc(Oc2ccc3[nH]c(NC(=O)c4ccco4)nc3c2)cc1)Nc1cc(C(F)(F)F)ccc1F | 92.1% | -0.77% | -1.72% | 12.6% | 79.5% | 25.1% | 72.9% | 1% | 38.8% | 0.05%
5 | c1ccc(Nc2ncc(-c3ccccc3)o2)cc1 | 88.1% | 1.88% | 3.71% | 4.48% | 40% | 1.47% | 50.4% | 3.52% | 10.9% | 6.86%
6 | COC(=O)c1ccc2c(c1)C(=Cc1cc(Br)c(O)c(Br)c1)C(=O)N2 | 16.2% | -0.82% | 4.08% | 2% | 2.74% | -3.35% | 0.2% | 5.24% | 15.3% | 6.76%
7 | COC(=O)c1cncc(/C=C/c2c(C)cc(O)cc2C)c1 | 83.5% | 4.37% | 7.02% | 2.73% | 0.94% | 4.65% | 41.8% | 5.78% | 30.5% | 3.77%
8 | Cc1ccc2c(-c3ccnc(Nc4ccc5c(c4)OCCO5)n3)c(-c3ccc(C(F)(F)F)cc3)nn2n1 | 2.39% | -1.16% | 0.16% | -0.41% | -0.07% | 0.29% | 0.88% | 1.9% | 8.08% | 0.85%
9 | CC(C)c1ccc(Nc2nccc(-c3cnn4ncccc34)n2)cc1 | 95.5% | 2.6% | 4.42% | 19.5% | 81.3% | 17.7% | 64% | 1.2% | 3.47% | 2.91%
10 | COc1cccc(-n2nc(C)c3c(N/N=C(\C)c4ccncc4)ncnc32)c1 | 2.68% | -0.3% | -0.84% | -1.32% | 0.13% | 2.07% | 0.19% | 0.65% | 2.98% | 1.52%
11 | c1ccc(Cc2nc3ccc(Nc4ncnc5ccccc45)cc3[nH]2)cc1 | 11.5% | 2.6% | 7.57% | 5.98% | 3.71% | 2.34% | 5.96% | 2.08% | 9.45% | 2.98%
12 | CCn1c(-c2nonc2N)nc2ccc(F)cc21 | 6.81% | 6.28% | 3.76% | 3.59% | 6.26% | -1.12% | -0.91% | 2.91% | 2.85% | 3.51%
13 | COc1cc(/C=N/Nc2ncnc3c2cnn3C(C)C)ccc1O | 53.3% | -1.37% | 4.07% | 3.16% | -0.48% | 1.9% | 7.86% | 16.7% | 52.8% | 1.55%
14 | NS(=O)(=O)c1ccc(NC=C2C(=O)Nc3ccc4ncsc4c32)cc1 | 94.3% | 8.42% | 31% | 19.8% | 67.2% | 1.8% | 32% | 5.47% | 30.9% | 4.74%
15 | [O-][S+]1CCN(Cc2ccc(-c3ccc4ncnc(Nc5ccc(OCc6ccccc6)c(Cl)c5)c4c3)o2)CC1 | 0.65% | -2.21% | -2.37% | 4.79% | 4.66% | -1.31% | -1.84% | 1.46% | 5.8% | 2.41%
16 | NS(=O)(=O)c1ccc(Nc2cc(-c3cccc(O)c3)n[nH]2)cc1 | 83.7% | 3.6% | 4.78% | 4.57% | 4.81% | 4.28% | 25.4% | 1.64% | 4.8% | 2.99%
17 | CN(c1ccc(NC(=O)Nc2ccc(OC(F)(F)F)cc2)cc1)c1ccnc(Nc2cccc(S(N)(=O)=O)c2)n1 | 95.3% | 3.73% | 2.45% | 22.9% | 89.9% | 37.6% | 93.4% | 33.7% | 80.1% | 2.69%
18 | Cc1ccc(Nc2ccnc(Nc3cccc(C(N)=O)c3)n2)cc1O | 42.7% | 14.9% | 54.3% | 2.19% | 5.43% | 3.09% | 21.1% | 29.2% | 72.2% | 4.36%
19 | COc1ccc2ncnc(Nc3ccc(OCc4ccccc4)cc3)c2c1 | 9.52% | 2.81% | 0.98% | 0.74% | 2.49% | -1.68% | 0.69% | 1.39% | 7.05% | 2.27%
20 | CN(C)c1cc2c(Nc3ccc4c(cnn4Cc4ccccc4)c3)ncnc2cn1 | 3.38% | 4.89% | 2.07% | 3.06% | -0.32% | -2.8% | 2.75% | 5.16% | 22.6% | 1.81%

Row | Structure (SMILES) | inhibition [1] | inhibition [2] | inhibition [3] | inhibition [4] | inhibition [5] | inhibition [6] | inhibition [7] | inhibition [8] | inhibition [9] | inhibition [10]
21 | FC(F)(F)c1ccc(-c2nn3ncccc3c2-c2ccnc(Nc3ccc4c(c3)OCCO4)n2)cc1 | 41.4% | -0.4% | 4.93% | 0.89% | 6.31% | 9.1% | 21.1% | 6.41% | 42.5% | 1.18%
22 | COc1cccc(-n2ncc3c(N/N=C/c4ccc(C)cc4)ncnc32)c1 | 10.6% | 2.8% | 6.2% | 0.52% | 4.07% | -2.84% | -2.13% | 7.28% | 21.3% | 4.23%
23 | CCCN1CCCC(c2ccc(Nc3nc(Nc4cc(F)ccc4C(N)=O)c4cc[nH]c4n3)c(OC)c2)C1 (stereo not given) | 13.1% | 4.45% | 4.83% | 2.47% | 3.44% | -0.05% | -0.43% | 1.09% | 6.22% | 95%
24 | O=C1Nc2ccc(-c3cccnc3)cc2C1=Cc1cc(Br)c(O)c(Br)c1 | 3.66% | 3.44% | 2.96% | 3.51% | 0.52% | 0.16% | 2.16% | 3.31% | 13.2% | 4.94%
25 | Nc1nccc(-c2c(-c3ccc(F)cc3)nn3cc(C(F)(F)F)ccc23)n1 | 1.1% | 1.51% | -0.82% | -0.08% | -0.07% | 1.43% | 0.2% | 2.62% | 4.27% | 1.83%
26 | Nc1nccc(-c2c(-c3ccc(F)cc3)ncn2CCCN2CCOCC2)n1 | 11.4% | 5.23% | 5.35% | 5% | 0.35% | -0.56% | 1.5% | 2.05% | 7.4% | 2.33%
27 | COC(=O)Nc1nc2cc(Oc3ccc(NC(=O)Nc4cccc(Br)c4)cc3)ccc2[nH]1 | 100% | 2.97% | 4.47% | 33% | 56.8% | 69.5% | 86.4% | 5% | 10.5% | 3.48%
28 | CS(=O)(=O)CCNCc1nc(-c2ccc3ncnc(Nc4ccc(OCc5cccc(C(F)(F)F)c5)cc4)c3c2)cs1 | 12.8% | -0.14% | 1.52% | -0.86% | 3.13% | 0.77% | 6.02% | 2.25% | 6.83% | 3.1%
29 | NC(=O)c1sc(-n2cnc3ccccc32)cc1OCc1ccccc1Br | 5.34% | 2.22% | 4.99% | 1.31% | 4.08% | -5.3% | -0.34% | 3.94% | 5.49% | 4.25%
30 | Nc1ccc(C#Cc2cncnc2Nc2ccc(OCc3cccc(F)c3)c(Cl)c2)cc1 | 5.56% | 2.12% | 3.81% | 1.88% | 3.05% | -3.03% | -1.6% | 2.57% | 4.92% | 3.5%
31 | CN1CCN(C(=O)c2ccc(NC(=O)Nc3ccc(N(C)c4ccnc(Nc5ccc(CS(C)(=O)=O)cc5)n4)cc3)cc2)CC1 | 88.5% | 1.27% | 2.73% | 10.6% | 58.7% | 75.1% | 93.2% | 5.01% | 23.9% | 2.61%
32 | Cc1ccc(C(=O)NC2CC2)cc1-c1ccc2[nH]ncc2c1 | 9.73% | -2.2% | -3.32% | -2.37% | -3.32% | 1.39% | 6.83% | -0.97% | 1.92% | -2.04%
33 | CCS(=O)(=O)c1ccc(OC)c(Nc2ncc(-c3cccc(OC)c3)o2)c1 | 97% | 0.77% | 7.53% | 10.8% | 67.6% | 3.11% | 38.3% | 11.7% | 47.6% | 1.67%
34 | Nc1nccc(C#Cc2cncnc2Nc2ccc(OCc3cccc(F)c3)c(Cl)c2)n1 | 2.68% | 3.2% | 2.1% | 1.97% | 1.54% | -1.72% | 1.13% | 1.54% | 8.03% | 3.49%
35 | N#Cc1c(NC(=O)c2ccccc2F)sc2c1CCCC2 | -1.43% | -1.25% | -3.62% | -0.75% | 0.26% | 2.34% | 2.89% | 0.15% | 4.08% | -1.29%
36 | NS(=O)(=O)c1cccc(Nc2cc(-c3ccc(F)cc3)n[nH]2)c1 | 84.5% | 2.34% | 4.52% | 3.28% | 20.1% | 6.14% | 38% | 1.18% | 6.1% | 3.59%
37 | O=C1Nc2ccccc2/C1=C/Nc1ccc2[nH]c(=O)[nH]c2c1 | 84.4% | 3.67% | 10.1% | 13.6% | 71.7% | -0.78% | 21.8% | 3.64% | 11.9% | 5.48%
38 | CC(C)c1ccc2c(c1)NC(=O)/C2=N/Nc1ccc(S(N)(=O)=O)cc1 | 31.5% | -0.12% | 1.26% | 0.1% | 5.91% | 9.17% | 19.4% | 1.79% | 8.63% | 1.63%
39 | CS(=O)(=O)Nc1cccc(-c2ccc3c(NC(=O)C4CC4)n[nH]c3c2)c1 | -3.67% | 1.45% | 0.35% | -1.01% | -2.29% | 0.19% | 0.6% | 1.99% | 6.14% | 1.68%

— ChEMBL document CHEMBL1961873, “Compounds: GSK PKIS; Assays: Nanosyn kinase panel” (2012)
